KB-V1 MDR tox = kills drug-selected multidrug resistant KB-V1 cells; AID 1347076; 400,000 tested, 3.4% active; Potency, µM (titrated, usually from 46.1 µM), usual class: cytotoxic; KB-V1 MDR cells viability, CellTiter-Glo, 72 h; note: nearly all actives have a fitted effect of over 60% in size
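KB-V1, DMEM (no phenol red) + 10% FBS; cpd pin-transferred, titration series; 72 h, 37 degrees C; CellTiter-Glo, luminescence. Data normalized, curve-fit.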
KB-3-1 tox = kills parental KB-3-1 adenocarcinoma cells; Potency, µM (doses to about 46.1 µM), usual class: cytotoxic; 400,000 tested, 1.4% active; KB-3-1 viability, CellTiter-Glo ATP luminescence, 72 h; note: nearly all actives have a fitted effect of over 60% in size
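Multi-concentration cytotoxicity screen in KB-3-1 cells grown in DMEM lacking phenol red with 10% FBS. After 72 h at 37 °C with compound, ATP-dependent luminescence was recorded.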
SW480 rerep = inducers of DNA re-replication in SW480 colon cancer cells. 340,000 tested, 1.8% active. AID 624297. Potency, µM (series often up to 46.1 µM), hits mostly activators. SW480 DNA re-replication, Hoechst DNA content imaging, 48 h; note: nearly all actives have a fitted effect of over 55% in size
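Cells (250 per well) received 23 nL compound or DMSO by pin tool and were kept 48 hr at 37 C, 5% CO2. Nuclei were then stained with Hoechst for 40 min and scanned for DNA content.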
MCF10A rereplic = DNA re-replication induction in MCF 10a cells | MCF 10A DNA re-replication, Hoechst nuclear intensity, 48 h | Potency, µM (doses to about 46.1 µM), most hits filed as activators | 350,000 tested, 2.9% active | AID 624296; note: nearly all actives have a fitted effect of over 50% in size
HT1080 IDH1KD tx = toxicity to HT-1080 IDH1 knockdown cells (counter line); AID 686971; Potency, µM (titrated, usually from 46.1 µM), usual class: cytotoxic; HT-1080 IDH1 knockdown viability, ATP luminescence, 48 h; 360,000 tested, 2% active
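Knockdown cells (IDH1KD HT-1080) received compounds 2 h after plating at 750 cells/well and were kept 48 h at 37 °C in 5% FBS RPMI. A CellTiter-Glo luminescence read gave % activity for curve fitting.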
HT1080-NT tox = kills 2HG-producing HT-1080-NT fibrosarcoma cells; Potency, µM (top dose mostly 46.1 µM), hits mostly cytotoxic; HT-1080-NT fibrosarcoma viability, CellTiter-Glo ATP luminescence, 48 h; 360,000 tested, 1.6% active;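 note: NT is the 2HG producing partner of a matched IDH1 knockdown line; nearly all actives have a fitted effect of over 55% in size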
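750 cells/well, RPMI + 5% FBS; 2 h settle, compound pin-transfer, 48 h at 37 degrees C. CellTiter-Glo 10 min RT, luminescence. Normalized to DMSO and media-only wells.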
A number is an active result; i = inactive; ? = inconclusive; nt = no result given. Only some compounds are listed: those with a hit (about 8% of all), similar ones and a draw of the others. Calls come from the whole dose curve; as a rule, active = well fitted curve in the direction sought with a large enough effect; inconclusive = small, poorly fitted or top-dose-only effect, or another doubt; inactive = no such curve, though single readings can be large; an effect the other way counts as inactive or inconclusive.

SMILES | KB-V1 MDR tox | KB-3-1 tox | SW480 rerep | MCF10A rereplic | HT1080 IDH1KD tx | HT1080-NT tox
Cc1ccc(Nc2c(-c3ccccn3)nc3cccc(C)n23)cc1 | 6.5µM | 5.2µM | i | ? | 7.3µM | 12µM
CC(C)NS(=O)(=O)c1ccc(OCC(=O)N2CCN(c3cccc(Cl)c3)CC2)cc1 | i | i | nt | nt | nt | nt
CC(C)(C)C1=NN(c2ccc([N+](=O)[O-])cc2)C(c2ccccc2)C1 (stereo not given) | i | i | i | i | i | i
O=C(CCCN1CCOCC1)c1ccc2c(c1)OCCO2 | i | i | i | ? | i | i
O=C(c1cccc([N+](=O)[O-])c1)N1CCN(c2ccccn2)CC1 | i | i | 16µM | i | i | i
C#CCNC(=O)C1=C[C@H](c2ccc(C#C)cc2)C[C@H](OCc2ccc(CO)cc2)O1 | i | i | ? | i | i | i
CCOC(=O)c1c(NC(=O)c2ccc(N3C(=O)C4C5C=CC(C5)C4C3=O)cc2)sc2c1CCCC2 (stereo not given) | 16µM | i | i | ? | i | i
Cc1ccccc1/C=C/c1nc2ccccc2c(=O)[nH]1 | ? | ? | ? | 18.4µM | i | i
Cc1c(NC(=O)c2ccc(COc3ccc4ccccc4c3)o2)c(=O)n(-c2ccccc2)n1C | 7.3µM | 21µM | i | i | i | i
Cc1ccc(-c2nnc(Nc3ccccc3)c3ccccc23)cc1S(=O)(=O)N1CCN(C)CC1 | i | i | nt | nt | nt | nt
CC(C)(C)OC(=O)N(CCc1ccccc1)Cc1ccccc1OCc1ccc(NC(=O)C2CCC2)cc1 | ? | ? | ? | 6.51µM | i | i
O=C(CNC(=O)c1ccccc1F)NCCN1C(=O)S/C(=C\c2ccccc2Cl)C1=O | ? | i | i | i | i | i
Cc1noc2ncc(C(=O)c3cc(F)ccc3O)cc12 | i | i | i | i | i | i
Cc1ccc2[nH]c(C(=O)N/N=C/c3ccc([N+](=O)[O-])cc3)c(C)c2c1 | i | ? | i | ? | i | i
COc1cc2c(c(OC)c1OC)-c1ccc(N(C)CC(OC)OC)c(=O)cc1[C@@H](NC(C)=O)CC2 | ? | 0.52µM | 1.5µM | 0.58µM | 0.65µM | ?
CCOc1ccc(CCNC(=O)c2cc3c(=O)[nH]c4ccc(C)cc4c3s2)cc1OCC | i | i | nt | nt | nt | nt
CCOc1cccc(-c2nnc3sc(COc4ccc(C)cc4)nn23)c1 | i | i | i | i | i | i
CCOc1ccc(C(CCc2ccccc2)NC(=O)c2ccccc2OC)cc1OCC (stereo not given) | ? | i | ? | 21µM | ? | ?
CNC(=O)/C(C#N)=C/c1c(N2CC(C)OC(C)C2)nc2ccccn2c1=O (stereo not given) | i | i | ? | 7.3µM | i | i
COc1ccc(NC(=O)NCCCCc2ccccc2)cc1 | i | i | i | i | i | i
COc1ccccc1N(C)S(=O)(=O)c1ccc(C(=O)OCC(=O)N2CCC2)cc1 | ? | ? | i | i | 16.4µM | ?
COc1ccc(C2=C(N3CCN(c4cccc(C)c4)C(C)C3)c3ccccc3C2=O)cc1 (stereo not given) | ? | i | nt | nt | nt | nt
CC1=CC(O)=NS(=O)(=O)O1 | i | ? | nt | nt | nt | nt
COc1ccc(NC(=O)C2Cc3c(-c4ccccc4)ccnc3O2)cc1OC (stereo not given) | ? | 16µM | nt | nt | ? | i
O=C(Cc1ccccc1)Nn1c(-c2ccccc2)nc2ccccc2c1=O | 18.4µM | i | i | i | i | i
COc1ccc(/C=C/c2ccc3cccc(O)c3n2)c(OC)c1OC | i | i | ? | 1.6µM | ? | ?
CN(CC(=O)Nc1ccccc1Oc1ccccc1)Cc1ccccc1F | ? | i | i | 8.2µM | i | i
Cc1ccc(NC(=O)CCc2nc(-c3ccccc3F)no2)c(C)c1 | i | i | nt | nt | nt | nt
Cc1ccc(OCCSc2nc3ccccc3n2CC(=O)N2CCCCC2)cc1C | i | i | nt | nt | nt | nt
CCc1ccc(NC(=O)c2ccc(F)c(S(=O)(=O)NCC3COc4ccccc4O3)c2)cc1 (stereo not given) | 3.3µM | ? | i | i | i | i

From PubChem
